Source: PubChem BioAssay (several laboratories)
This is a sample that favours compounds with a hit; in the whole collection about 1.7% have one here.
p97 inhibitor: inhibitors of human p97 ATPase, primary screen, biochemical; Transitional endoplasmic reticulum ATPase (Homo sapiens), P55072; recombinant p97 ATPase, Kinase-Glo ATP luminescence, 3 h; inhibition, % at 8 µM; hit rate 0.42% among 220,000; AID 1481, 2009; in the data active means inhibition above about 15%;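 further: 0% = DMSO vehicle and 100% = wells lacking enzyme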
LYPLA1 inh: LYPLA1 inhibitors, primary screen, counter-screen for PME1 inhibitor project, biochemical, fluorescence polarization, FP-Rh probe ABPP. Acyl-protein thioesterase 1 (Homo sapiens), O75608. recombinant LYPLA1. inhibition, % at 5.9 µM. hit rate 0.16% among 320,000. AID 2174, 2009;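 active means inhibition above the mean of all tested compounds plus 3 SD, set per campaign, cut at about 14% in these data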;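 further: inhibitors block serine hydrolase probe labeling of LYPLA1 so polarization falls; 0% = enzyme with DMSO and 100% = wells lacking LYPLA1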
PREPL inhibitor: PREPL enzyme inhibitors, primary screen, biochemical, fluorescence polarization; inhibition, % at 5.96 µM; Prolyl endopeptidase-like (Homo sapiens), Q4J6C6; recombinant PREPL, fluorescence polarization activity-based probe; hit rate 0.68% among 320,000;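 further: 0% = enzyme with DMSO and 100% = wells lacking enzyme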
LYPLA2 counter: LYPLA2 inhibitors, primary screen, counter-screen for PME1 inhibitor project, biochemical, fluorescence polarization, FP-Rh probe ABPP. recombinant LYPLA2. inhibition, % at 5.9 µM. hit rate 0.38% among 320,000. AID 2177, 2009;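 active means inhibition above the screen-wide mean plus 3 SD, limit set per campaign, cut at about 26% in these data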;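 further: 0% = LYPLA2 with DMSO and 100% = wells lacking LYPLA2 enzyme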
Target sequence (O95372 whole entry, looked up): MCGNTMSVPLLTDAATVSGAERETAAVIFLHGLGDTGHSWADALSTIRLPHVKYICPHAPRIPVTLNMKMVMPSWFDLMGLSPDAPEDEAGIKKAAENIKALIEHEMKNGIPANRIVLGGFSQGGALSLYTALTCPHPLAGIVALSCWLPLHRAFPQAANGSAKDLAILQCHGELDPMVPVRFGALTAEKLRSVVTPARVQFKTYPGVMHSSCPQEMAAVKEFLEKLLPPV
Hck Nef HTS: inhibitors of Nef-activated human Hck kinase, primary screen, biochemical, Z-Lyte FRET, 384-well, Hck-YEEI; Tyrosine-protein kinase HCK (Homo sapiens), P08631; Recombinant Hck-YEEI plus Nef, Z-Lyte FRET kinase assay; inhibition, % at 20 µM; hit rate 0.68% among 220,000; AID 463187, 2010;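 active means Hck-Nef kinase inhibition above about 50%, limit read from the data; inactive means inhibition below that limit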;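 further: 0% = DMSO with Hck plus Nef and 100% = Hck alone without Nef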
Target sequence (P08631 whole entry, looked up): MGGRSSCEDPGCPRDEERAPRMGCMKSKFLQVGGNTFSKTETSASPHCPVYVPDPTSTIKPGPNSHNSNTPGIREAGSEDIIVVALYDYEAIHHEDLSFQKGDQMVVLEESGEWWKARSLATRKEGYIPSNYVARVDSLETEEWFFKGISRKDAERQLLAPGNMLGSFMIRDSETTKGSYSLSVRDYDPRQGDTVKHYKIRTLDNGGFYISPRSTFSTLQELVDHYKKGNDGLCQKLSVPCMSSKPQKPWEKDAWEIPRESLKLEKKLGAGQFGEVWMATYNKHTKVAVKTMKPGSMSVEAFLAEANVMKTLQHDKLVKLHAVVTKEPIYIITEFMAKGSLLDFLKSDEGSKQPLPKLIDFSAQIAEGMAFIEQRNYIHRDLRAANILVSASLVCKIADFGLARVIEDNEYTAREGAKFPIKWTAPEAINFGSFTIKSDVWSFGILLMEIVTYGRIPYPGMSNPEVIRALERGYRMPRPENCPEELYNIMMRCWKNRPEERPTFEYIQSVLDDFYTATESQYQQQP
Rin1 Abl inh: inhibitors of Rin1-Abl protein binding, primary screen, biochemical, TR-FRET. hit rate 0.4% among 360,000. inhibition, % at 7.35 µM; in the data active means inhibition above about 5%, passing the limit was not always enough
LYPLA2 confirm: LYPLA2 inhibitors, retest, confirmation, counter-screen for PME1 inhibitor project, biochemical, fluorescence polarization, FP-Rh probe ABPP | AID 2232, 2010 | inhibition, % at 5.9 µM | hit rate 72% among 1,100 | recombinant LYPLA2 | shares compounds with LYPLA2 counter;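 active means mean inhibition across replicates above the hit cutoff set in the primary screen, cut at about 26% in these data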;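 further: blocked labeling of the enzyme by serine hydrolase FP-Rh probe lowers polarization; 0% = enzyme with DMSO and 100% = wells lacking LYPLA2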
LYPLA2 gel ABPP: LYPLA2 inhibitors in proteome, late-stage follow-up, gel-based competitive ABPP, fluorescence, assay provider; rhLYPLA2 in mouse brain proteome, gel ABPP FP-Rh; shares compounds with LYPLA2 counter; hit rate 30% among 150; inhibition, % at 20 µM;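 active means inhibition of LYPLA2 enzyme probe labeling above about 50%, limit read from the data; inactive means inhibition below that limit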;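 further: loss of FP-Rh probe labeling of the LYPLA2 gel band measured as band density; 0% = DMSO only control band and 100% = blank gel background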
PREPL confirm: human PREPL enzyme inhibitors, confirmation, biochemical, fluorescence polarization. shares compounds with PREPL inhibitor. recombinant PREPL, fluorescence polarization activity probe. inhibition, % at 5.96 µM. hit rate 67% among 2,000. AID 2803, 2010;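 further: 0% = protein with DMSO and 100% = wells lacking protein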
* hit, by the source's call; . = no result shown. Unless noted, no stated cut-off is given here; in the data, active means inhibition above about 43%; inactive means the rest.

SMILES	p97 inhibitor	LYPLA1 inh	PREPL inhibitor	LYPLA2 counter	Hck Nef HTS	Rin1 Abl inh	LYPLA2 confirm	others
O=C(C1CCN(c2ncnc3c2nc2n3CCCCC2)CC1)N1CCN(c2cccc(Cl)c2)CC1	.	5.7	49.3*	34.1*	.	0.2	26.0*	PREPL confirm=46.8*
O=C(C1CCN(S(=O)(=O)N2CCOCC2)CC1)N1CCN(c2ccc(F)cc2)CC1	-3.6	2.4	11.3	3.2	21.1	-1.1	.
C[C@H]1COC(=O)[C@@H](Cc2ccc(F)cc2)C/C=C\C[C@H](CC(=O)N(CCO)Cc2ccccc2)C(=O)N1	.	.	24.5	.	.	1.3	.
COC(=O)c1ccc(NC(=O)c2ccc3c(c2)C(=O)N(Cc2cccnc2)C3=O)cc1	.	4.7	7.1	49.5*	.	0.9	51.0*
CC(=O)c1ccc(N2CCN(C(=O)/C=C/c3ccc4ccccc4n3)CC2)cc1	0.6	5.7	22.3	32.6*	16.4	-0.9	39.2*
CCc1ccc(S(=O)(=O)/N=C2/C=C(Sc3ncn[nH]3)C(=O)c3ccccc32)cc1	12.4	1.5	16.8	40.0*	-2.6	3.1	47.4*
Fc1ccc(/C=C\c2nccc3c2[nH]c2ccccc23)cc1	10.2	-10.3	16.1	-12.4	27.2	-3.0	.
Cc1ccc(S(=O)(=O)NC2=C(N3CCN(c4ccccc4F)CC3)C(=O)c3ccccc3C2=O)cc1	-3.6	0.9	29.9	-3.2	-0.8	0.1	.
CC(NC(=O)c1cccs1)c1nnc(SCc2ccc(Cl)cc2Cl)n1C (stereo not given)	5.9	-0.6	43.3*	-7.4	3.0	-3.0	.	PREPL confirm=38.6
CC(=O)NCc1ccc(S(=O)(=O)N2CCN(S(=O)(=O)c3ccc4ccccc4c3)CC2)cc1	.	.	.	.	.	-2.2	.
CCCCNC(=O)c1cc2c(=O)n3cccc(C)c3nc2n(CCN2CCOCC2)c1=N	4.0	0.1	11.5	-1.5	29.9	-11.7	.
CN(CCOc1ccccc1)C(=O)C1CCN(C(=O)c2ccc(F)cc2)CC1	.	-0.1	13.5	2.1	.	-1.7	.
O=C(CS(=O)c1ccc(C(F)(F)F)cc1[N+](=O)[O-])Oc1ccccc1 (stereo not given)	5.2	2.8	52.9*	-1.0	-19.2	-0.6	.	PREPL confirm=51.9*
CCCCCCC1CCC(C(=O)Nn2c(C)nc3ccccc3c2=O)CC1 (stereo not given)	-1.9	0.8	4.4	46.0*	-2.1	1.4	37.0*
COc1ccc(N2CCN(C(=O)c3ccc(Cn4c(=S)[nH]c5ccc(N6CCOCC6)cc5c4=O)cc3)CC2)cc1	1.5	3.7	44.7*	74.7*	-10.8	1.9	71.9*	LYPLA2 gel ABPP=33.0;PREPL confirm=44.8*
COc1cccc(-c2cc(C(=O)Nc3c(C)nn(Cc4ccccc4)c3C)no2)c1	-4.3	7.6	12.2	56.3*	0.7	-2.0	45.4*
COc1cc(/C=C2/C(C)=C(C#N)c3nc(N)c(C#N)c(C)c32)ccc1OCC(=O)O	3.6	-0.2	13.5	-0.1	27.7	.	.
O=C(O)c1cccc(S(=O)(=O)Nc2ccccc2C(=O)NCCc2ccccc2)c1	.	-4.7	1.8	-4.6	.	-1.1	.
CCCC(=O)C1=C(O)C(C(=O)OC)C(C)(C)CC1=Nc1ccc(N)cc1 (stereo not given)	-6.2	-3.2	-9.7	1.0	-0.9	-0.9	.
CNc1oc(-c2ccccc2Cl)nc1P(=O)(c1ccccc1)c1ccccc1	-1.3	6.8	43.9*	4.8	-0.2	-0.1	.	PREPL confirm=55.3*
Cc1ccc(S(=O)(=O)Nc2c(C)nn(C)c2C)c(C)c1	.	1.9	6.4	7.7	.	-1.7	.
O=C(CCCN1CCC(O)(c2ccc(Br)cc2)CC1)c1ccc(F)cc1	.	1.8	5.2	18.2	.	-1.9	.
O=C(Nc1ccncc1)c1cccc(S(=O)(=O)N2CCN(c3ccc(F)cc3)CC2)c1	.	-11.3	-47.8	40.4*	.	2.9	24.6
C/C=C(\C)C(=O)OC1[C@H](OC(C)=O)C2(CO)C(CC1(C)C)C1=CCC3C4(C)CCC(O[C@@H]5O[C@H](C(=O)O)[C@@H](O[C@@H]6O[C@H](CO)[C@@H](O)[C@H](O)[C@H]6O)[C@H](O)[C@H]5O[C@H]5O[C@H](CO)[C@@H](O)[C@H](O)[C@H]5O)[C@](C)(CO)C4CCC3(C)[C@]1(C)C[C@H]2O (stereo not given in full)	.	.	.	.	.	3.3	.
CCN1C(=O)[C@@H]2[C@@H](c3ccc(SC4CCCCC4)cc3)N3CCC[C@@]3(C(=O)OC)[C@@H]2C1=O	.	-0.7	-7.2	7.6	.	4.5	.
SMILES	p97 inhibitor	LYPLA1 inh	PREPL inhibitor	LYPLA2 counter	Hck Nef HTS	Rin1 Abl inh	LYPLA2 confirm	others
CCCCCCCCCCCCCCCC[n+]1cccc2ccccc21	-0.8	7.9	56.2*	32.5*	106.7*	-2.1	57.2*	PREPL confirm=41.8
COc1ccc2c(c1)CCc1cc(C(=O)N3CCN(c4ccc(N5CCOCC5)nn4)CC3)sc1-2	2.9	0.4	52.8*	58.6*	-0.4	-7.2	59.5*	LYPLA2 gel ABPP=23.0;PREPL confirm=55.8*
CCC(=O)Nc1c(S(=O)(=O)c2ccc(C)cc2)c2nc3ccccc3nc2n1C(C)c1ccccc1 (stereo not given)	-6.3	-5.8	10.8	-4.5	12.2	-0.5	.
CCN(CC)CCN1C(=O)c2ccccc2NC1c1ccc(Br)cc1 (stereo not given)	1.6	-1.0	-15.0	28.2*	22.8	2.5	-2.8
Cc1ccc(S(=O)(=O)CCC(=O)N2CCN(c3ccc([N+](=O)[O-])cc3)CC2)cc1	.	9.0	-18.6	39.4*	.	-7.2	34.8*
CCN(C(=O)CN1CCN(S(=O)(=O)c2cc(Cl)ccc2Cl)CC1)c1c(N)n(Cc2ccccc2)c(=O)[nH]c1=O	1.5	-2.4	64.5*	-4.7	-0.8	0.6	.	PREPL confirm=60.7*
O=C1OC[C@@H]2CCCN2C(=O)[C@@H](CC(=O)N(CCO)Cc2ccccc2)C/C=C\CC[C@H]1Cc1ccc(F)cc1	.	.	43.8*	.	.	3.6	.	PREPL confirm=30.4
COCCN(C(=O)c1snc(C(N)=O)c1N)C(C(=O)NC1CCCCC1)c1ccc(N(C)C)cc1 (stereo not given)	.	2.1	12.0	2.2	.	-3.9	.
COCCN(CC(=O)Nc1ccccc1C(F)(F)F)C(=O)/C=C/c1cc(Cl)c2c(c1)OCCO2	.	.	.	.	.	-1.8	.
COC(=O)c1ccc(C(=O)OC)c(NC(=O)CSc2n[nH]c(N)n2)c1	.	.	-6.8	.	.	-0.1	.
CC(C)(C)OC(=O)N[C@H](C(=O)OC(C)(C)C)c1ccc2c(c1)OCO2	.	-0.9	-2.6	-1.2	.	2.1	.
COc1cc(NCc2ccccc2)c2ncn(C(C)C)c2c1	.	3.5	0.7	0.6	.	2.5	.
COc1cccc(NC(=O)CN2C(=O)CSc3ccc(S(=O)(=O)N4CCOCC4)cc32)c1	.	0.4	7.3	49.2*	.	6.1	45.3*
